The supplement of paper PMC11732987, “Enantioselective OTUD7B fragment discovery through chemoproteomics screening and high-throughput optimisation” (Communications Chemistry, 2025)

What was measured:
Assay in all cases: log2 ratio of Biotin-Ahx-Ub-VS probe labelling (fragment/DMSO); higher = less target engagement (more negative = stronger competition), active = hit call of the paper (q ≤ 0.05, log2 ratio ≤ -1)
Details in all cases: compound concentration: 200 uM; treatment time: 3 h
[1] = molecular target: T1, USP19 (UniProt O94966)
T1 sequence (whole entry): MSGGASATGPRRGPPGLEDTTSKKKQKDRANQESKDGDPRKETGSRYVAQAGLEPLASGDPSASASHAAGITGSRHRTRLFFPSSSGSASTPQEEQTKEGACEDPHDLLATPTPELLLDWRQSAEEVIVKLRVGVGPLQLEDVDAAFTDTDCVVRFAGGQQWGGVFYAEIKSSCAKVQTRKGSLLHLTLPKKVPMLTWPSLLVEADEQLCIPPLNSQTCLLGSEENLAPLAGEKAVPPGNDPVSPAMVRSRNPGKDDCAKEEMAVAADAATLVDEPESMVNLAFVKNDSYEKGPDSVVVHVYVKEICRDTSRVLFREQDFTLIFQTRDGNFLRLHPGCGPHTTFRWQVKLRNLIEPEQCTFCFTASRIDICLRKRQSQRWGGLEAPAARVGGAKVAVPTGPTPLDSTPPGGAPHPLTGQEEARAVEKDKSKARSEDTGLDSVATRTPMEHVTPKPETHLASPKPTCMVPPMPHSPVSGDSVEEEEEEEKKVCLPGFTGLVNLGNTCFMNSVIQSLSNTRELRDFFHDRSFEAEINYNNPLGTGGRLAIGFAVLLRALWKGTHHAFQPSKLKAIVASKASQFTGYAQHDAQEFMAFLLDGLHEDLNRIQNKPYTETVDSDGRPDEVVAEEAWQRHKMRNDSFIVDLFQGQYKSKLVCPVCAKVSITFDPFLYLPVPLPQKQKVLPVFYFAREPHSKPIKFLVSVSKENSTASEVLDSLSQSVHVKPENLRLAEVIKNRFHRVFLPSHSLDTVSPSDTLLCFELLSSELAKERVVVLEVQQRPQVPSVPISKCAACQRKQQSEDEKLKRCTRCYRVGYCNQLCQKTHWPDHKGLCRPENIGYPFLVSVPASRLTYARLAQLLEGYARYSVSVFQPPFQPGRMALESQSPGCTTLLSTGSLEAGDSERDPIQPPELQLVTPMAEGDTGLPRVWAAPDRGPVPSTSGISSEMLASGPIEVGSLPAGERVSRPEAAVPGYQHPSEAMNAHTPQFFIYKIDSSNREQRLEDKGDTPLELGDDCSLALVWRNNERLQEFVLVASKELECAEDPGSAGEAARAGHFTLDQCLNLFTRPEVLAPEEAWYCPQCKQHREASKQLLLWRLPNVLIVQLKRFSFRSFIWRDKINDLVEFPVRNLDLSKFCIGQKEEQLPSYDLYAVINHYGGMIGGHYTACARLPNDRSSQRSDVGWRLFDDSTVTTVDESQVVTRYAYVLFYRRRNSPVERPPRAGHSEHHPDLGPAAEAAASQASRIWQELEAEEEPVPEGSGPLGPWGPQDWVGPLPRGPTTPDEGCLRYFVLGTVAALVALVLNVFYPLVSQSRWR
Summary of the method: (§1)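 Average log2 ratios of fragment over vehicle were obtained by unpaired t-test from global-median-normalised Spectronaut label-free quantities. Proteins with ≥2 unique peptides were included. HEK293T lysate (495 µg per sample) was treated in triplicate with fragment at 200 µM or vehicle for 3 h, then with Biotin-Ahx-Ub-VS at 0.5 µM final for 1 h, and labelled DUBs were NeutrAvidin-enriched and run by diaPASEF LC-MS/MS.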

[2] = molecular target: T2, USP22 (UniProt Q9UPT9)
T2 sequence (whole entry): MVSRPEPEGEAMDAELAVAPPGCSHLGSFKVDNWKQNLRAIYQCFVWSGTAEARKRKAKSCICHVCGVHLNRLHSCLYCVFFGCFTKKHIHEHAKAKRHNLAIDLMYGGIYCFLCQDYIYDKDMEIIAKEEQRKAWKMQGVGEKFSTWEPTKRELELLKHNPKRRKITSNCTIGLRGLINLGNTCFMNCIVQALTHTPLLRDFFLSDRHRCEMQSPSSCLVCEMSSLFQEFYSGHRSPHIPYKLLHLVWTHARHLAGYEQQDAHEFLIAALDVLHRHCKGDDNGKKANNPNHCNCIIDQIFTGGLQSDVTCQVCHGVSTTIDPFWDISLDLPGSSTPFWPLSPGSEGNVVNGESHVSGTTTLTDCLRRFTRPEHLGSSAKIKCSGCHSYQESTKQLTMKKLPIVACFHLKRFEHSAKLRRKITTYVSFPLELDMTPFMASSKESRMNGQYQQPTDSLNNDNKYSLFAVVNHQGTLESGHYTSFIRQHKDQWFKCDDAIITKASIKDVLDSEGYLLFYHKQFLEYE
Summary of the method: as §1

[3] = molecular target: USP24 (UniProt Q9UPU5)
Summary of the method: as §1

[4] = molecular target: T3, USP25 (UniProt Q9UHP3)
T3 sequence (whole entry): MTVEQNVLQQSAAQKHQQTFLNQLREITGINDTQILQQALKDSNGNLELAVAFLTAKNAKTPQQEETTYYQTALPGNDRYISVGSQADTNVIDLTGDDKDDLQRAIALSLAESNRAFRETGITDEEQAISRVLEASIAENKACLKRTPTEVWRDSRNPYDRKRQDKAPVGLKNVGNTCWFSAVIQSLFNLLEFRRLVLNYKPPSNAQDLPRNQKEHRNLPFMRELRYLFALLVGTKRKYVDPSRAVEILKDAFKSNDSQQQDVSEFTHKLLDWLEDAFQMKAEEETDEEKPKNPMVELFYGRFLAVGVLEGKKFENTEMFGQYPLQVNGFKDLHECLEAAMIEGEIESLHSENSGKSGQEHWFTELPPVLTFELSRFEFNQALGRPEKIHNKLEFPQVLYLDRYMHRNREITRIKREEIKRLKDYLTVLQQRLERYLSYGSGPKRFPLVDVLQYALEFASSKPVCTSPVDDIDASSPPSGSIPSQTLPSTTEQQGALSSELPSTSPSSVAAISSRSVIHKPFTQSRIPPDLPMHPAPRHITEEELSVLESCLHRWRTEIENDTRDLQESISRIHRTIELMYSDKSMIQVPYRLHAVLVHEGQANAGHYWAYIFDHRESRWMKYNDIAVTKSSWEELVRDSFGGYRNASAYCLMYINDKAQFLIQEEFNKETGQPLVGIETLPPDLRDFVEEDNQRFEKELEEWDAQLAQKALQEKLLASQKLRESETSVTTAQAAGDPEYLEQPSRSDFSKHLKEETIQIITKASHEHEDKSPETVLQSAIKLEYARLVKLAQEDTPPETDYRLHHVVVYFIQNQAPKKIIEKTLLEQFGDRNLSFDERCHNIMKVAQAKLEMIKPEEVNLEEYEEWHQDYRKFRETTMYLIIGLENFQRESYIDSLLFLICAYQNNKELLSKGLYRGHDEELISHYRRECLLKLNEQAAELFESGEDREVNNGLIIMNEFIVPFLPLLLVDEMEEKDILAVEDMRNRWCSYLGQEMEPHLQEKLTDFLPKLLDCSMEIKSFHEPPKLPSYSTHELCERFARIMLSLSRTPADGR
Summary of the method: as §1

[5] = molecular target: T4, USP28 (UniProt Q96RU2)
T4 sequence (whole entry): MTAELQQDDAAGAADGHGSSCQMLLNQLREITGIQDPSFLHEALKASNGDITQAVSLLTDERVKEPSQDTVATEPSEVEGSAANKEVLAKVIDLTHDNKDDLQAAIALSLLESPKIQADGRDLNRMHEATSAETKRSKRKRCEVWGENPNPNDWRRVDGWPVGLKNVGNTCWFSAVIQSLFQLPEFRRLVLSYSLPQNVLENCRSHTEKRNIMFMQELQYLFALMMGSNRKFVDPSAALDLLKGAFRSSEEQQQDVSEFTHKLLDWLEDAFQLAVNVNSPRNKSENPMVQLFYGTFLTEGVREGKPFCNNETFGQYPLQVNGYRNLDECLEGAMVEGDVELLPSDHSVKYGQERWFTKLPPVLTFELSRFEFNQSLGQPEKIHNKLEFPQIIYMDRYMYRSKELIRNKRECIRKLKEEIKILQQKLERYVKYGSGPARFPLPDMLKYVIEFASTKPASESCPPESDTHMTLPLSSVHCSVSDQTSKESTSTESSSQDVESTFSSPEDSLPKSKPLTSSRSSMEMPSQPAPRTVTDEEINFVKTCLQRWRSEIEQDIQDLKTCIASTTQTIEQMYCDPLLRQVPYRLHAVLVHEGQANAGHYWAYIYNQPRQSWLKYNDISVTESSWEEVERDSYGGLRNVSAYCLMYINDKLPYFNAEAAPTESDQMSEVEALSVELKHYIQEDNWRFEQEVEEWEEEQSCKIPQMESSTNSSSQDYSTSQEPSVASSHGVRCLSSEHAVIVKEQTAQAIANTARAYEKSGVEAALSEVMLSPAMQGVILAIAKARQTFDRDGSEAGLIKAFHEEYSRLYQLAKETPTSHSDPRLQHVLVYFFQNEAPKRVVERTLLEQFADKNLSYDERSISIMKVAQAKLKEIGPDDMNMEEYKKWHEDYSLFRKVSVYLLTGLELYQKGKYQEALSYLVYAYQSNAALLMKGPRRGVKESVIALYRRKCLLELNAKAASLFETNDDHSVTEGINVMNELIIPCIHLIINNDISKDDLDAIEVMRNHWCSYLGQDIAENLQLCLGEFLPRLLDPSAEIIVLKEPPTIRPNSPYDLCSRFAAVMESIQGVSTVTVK
Summary of the method: as §1

Measured: log2 ratio of Biotin-Ahx-Ub-VS probe labelling

Chain of USP24 (Q9UPU5 whole entry): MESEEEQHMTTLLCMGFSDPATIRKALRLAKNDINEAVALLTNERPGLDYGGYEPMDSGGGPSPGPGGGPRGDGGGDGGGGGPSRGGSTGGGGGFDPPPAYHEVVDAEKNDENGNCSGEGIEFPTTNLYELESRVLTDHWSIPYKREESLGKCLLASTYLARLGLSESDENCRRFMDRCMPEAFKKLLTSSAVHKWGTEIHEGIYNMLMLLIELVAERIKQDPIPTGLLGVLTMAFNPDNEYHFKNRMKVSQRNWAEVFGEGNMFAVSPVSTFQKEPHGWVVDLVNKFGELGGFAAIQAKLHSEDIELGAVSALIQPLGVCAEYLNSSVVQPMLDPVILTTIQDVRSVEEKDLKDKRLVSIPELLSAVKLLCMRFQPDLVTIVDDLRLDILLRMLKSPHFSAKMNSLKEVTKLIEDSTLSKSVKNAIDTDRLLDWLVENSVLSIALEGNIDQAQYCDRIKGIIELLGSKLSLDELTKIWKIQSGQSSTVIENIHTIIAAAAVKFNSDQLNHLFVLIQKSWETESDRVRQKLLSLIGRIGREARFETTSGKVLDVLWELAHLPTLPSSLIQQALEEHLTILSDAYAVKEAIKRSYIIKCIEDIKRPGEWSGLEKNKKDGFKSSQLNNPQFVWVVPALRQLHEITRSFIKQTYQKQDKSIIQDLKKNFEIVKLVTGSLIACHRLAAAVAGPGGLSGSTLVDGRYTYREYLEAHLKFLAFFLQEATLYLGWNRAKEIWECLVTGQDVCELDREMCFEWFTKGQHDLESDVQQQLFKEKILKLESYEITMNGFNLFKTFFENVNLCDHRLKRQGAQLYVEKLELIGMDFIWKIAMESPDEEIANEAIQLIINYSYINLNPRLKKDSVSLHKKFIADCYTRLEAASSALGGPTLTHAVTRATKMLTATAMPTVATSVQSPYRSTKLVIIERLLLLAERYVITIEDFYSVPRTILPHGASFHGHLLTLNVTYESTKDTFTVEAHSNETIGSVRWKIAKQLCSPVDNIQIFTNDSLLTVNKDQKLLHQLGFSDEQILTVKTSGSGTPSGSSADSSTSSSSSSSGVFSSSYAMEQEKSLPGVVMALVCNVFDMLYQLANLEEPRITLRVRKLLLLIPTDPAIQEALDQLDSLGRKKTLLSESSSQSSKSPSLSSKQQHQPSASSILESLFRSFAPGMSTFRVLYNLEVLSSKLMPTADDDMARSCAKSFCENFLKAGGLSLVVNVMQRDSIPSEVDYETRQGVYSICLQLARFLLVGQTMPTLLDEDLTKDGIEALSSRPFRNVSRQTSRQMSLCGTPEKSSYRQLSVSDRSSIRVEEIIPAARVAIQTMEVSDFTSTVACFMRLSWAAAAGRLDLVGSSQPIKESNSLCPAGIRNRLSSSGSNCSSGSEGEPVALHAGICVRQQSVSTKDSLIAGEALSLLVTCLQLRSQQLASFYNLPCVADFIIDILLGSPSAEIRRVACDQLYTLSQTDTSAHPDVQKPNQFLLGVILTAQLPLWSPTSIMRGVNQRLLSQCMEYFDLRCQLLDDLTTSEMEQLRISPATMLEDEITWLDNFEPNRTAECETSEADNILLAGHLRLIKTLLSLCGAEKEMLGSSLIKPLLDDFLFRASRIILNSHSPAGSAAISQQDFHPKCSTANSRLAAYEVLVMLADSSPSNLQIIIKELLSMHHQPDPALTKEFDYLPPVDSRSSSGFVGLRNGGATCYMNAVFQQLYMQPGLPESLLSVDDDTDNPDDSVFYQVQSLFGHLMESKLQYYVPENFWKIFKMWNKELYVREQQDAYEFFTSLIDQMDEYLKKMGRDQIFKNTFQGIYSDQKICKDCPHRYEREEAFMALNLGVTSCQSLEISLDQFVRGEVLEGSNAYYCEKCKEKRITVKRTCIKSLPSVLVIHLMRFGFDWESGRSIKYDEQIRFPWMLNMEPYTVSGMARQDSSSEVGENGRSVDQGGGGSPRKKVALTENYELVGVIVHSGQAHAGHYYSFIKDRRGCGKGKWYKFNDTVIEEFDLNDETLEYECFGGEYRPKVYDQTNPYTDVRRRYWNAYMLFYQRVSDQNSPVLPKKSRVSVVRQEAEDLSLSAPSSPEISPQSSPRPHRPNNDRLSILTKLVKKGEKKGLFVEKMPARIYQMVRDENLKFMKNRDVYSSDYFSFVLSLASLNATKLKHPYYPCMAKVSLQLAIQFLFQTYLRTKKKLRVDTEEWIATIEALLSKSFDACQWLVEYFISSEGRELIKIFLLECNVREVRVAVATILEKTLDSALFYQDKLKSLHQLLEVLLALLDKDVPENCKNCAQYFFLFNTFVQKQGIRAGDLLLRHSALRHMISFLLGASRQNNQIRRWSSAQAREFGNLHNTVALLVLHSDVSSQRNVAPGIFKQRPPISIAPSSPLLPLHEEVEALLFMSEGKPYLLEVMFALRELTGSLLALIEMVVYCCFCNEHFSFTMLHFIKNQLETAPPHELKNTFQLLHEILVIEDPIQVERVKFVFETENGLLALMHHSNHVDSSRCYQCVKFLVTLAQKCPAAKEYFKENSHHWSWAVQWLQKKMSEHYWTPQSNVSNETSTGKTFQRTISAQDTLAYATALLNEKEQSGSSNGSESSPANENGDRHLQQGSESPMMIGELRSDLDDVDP

CN(C)S(=O)(=O)c1ccccc1CNC(=O)CCl
inactive: [1] 0.0268 | [2] -0.12 | [3] -0.108 | [4] -0.258 | [5] -0.239
